INHIBITION data for 107 compounds are collected here from ChEMBL document CHEMBL4513216, “Probing the Open Global Health Chemical Diversity Library for Multistage-Active Starting Points for Next-Generation Antimalarials” (ACS Infect Dis, 2020).

About 8,600 (12%) of roughly 69,000 compounds showed an effect of 50% or more. For the sample, strong results were picked, then their nearest neighbours and some compounds at random.

In the test the test system is Plasmodium berghei. The test is described as follows: Screen against P. berghei liver stage (PbLuc), transformed with Luciferase, at 10uM. The settings on record: tested at 10 uM. In kind it is functional, HepG2.
In the case of `Cc1cccc2nc(CN3CCC(N4CCN(C)C4=O)CC3)cn12`, the INHIBITION stood at -54.1%.
On to `Cc1ccc(C2CN(CCS(=O)(=O)C(C)C)CCO2)c(C)c1` (configuration not stated), for which the INHIBITION came to 30.7%.
Regarding `CC(C(=O)NC(N)=O)N(C)CCCc1cc(-c2ccccc2)no1` (configuration not stated), the INHIBITION is reported as -28.36%.
With `COC[C@@]12CCC[C@@H]1CN(C(=O)Cc1ccccn1)C2`, the INHIBITION was 39.4%.
`COCC1CCN(C(=O)c2cn(Cc3ccccc3C(F)(F)F)nn2)C1` (configuration not stated): the INHIBITION came out at -49.3%.
As for `CC(C)(C)CC(=O)N1CCC(c2nn(CCN)c3nccnc23)C1` (configuration not stated), the figure is -3.31%; as for `c1ccc(-c2nc(CCNC3CCOC4(CCOCC4)C3)no2)cc1` (configuration not stated), -6.34%; as for `CCCn1cc(C(=O)NCc2nnc(-c3ccc(C)nc3)o2)c(C)n1`, 14.6%.
On to `Cc1ncc(CNc2cnccc2CO)s1`, for which the INHIBITION was found to be -37.7%.
Take `CC(C)N(CCO)C(=O)c1cc(COc2ccc3c(c2)CCCC3)on1`: the INHIBITION is on record as -15.6%.
Regarding `CCn1cnnc1C1CCN(C(=O)c2cccc(N(C)C)c2)CC1`, the INHIBITION is recorded as 39.7%.
With `Cn1cc(C(C)(O)CNc2ccc(Cl)c(C#N)n2)cn1` (configuration not stated), the INHIBITION is on record as -10.7%.
As for `NCc1cccc(-c2cccnc2C(=O)NCCN2CCOCC2)c1`, the figure is 25.8%; as for `CCN(CC)c1ccc2ccc(C(=O)N3CCCCO3)cn12`, 68.9%; as for `CCC(O)CN1CCN(C(=O)c2cc3ccccc3n2CC)CC1` (configuration not stated), 1.75%.
In the case of `COCC1CN(Cc2ccoc2)Cc2nn(C)cc21` (configuration not stated), the INHIBITION is given as 24.1%.
In the case of `CCc1[nH]c2c(CNC(=O)C3CCC(=O)NC3)cc(C)cc2c1C` (configuration not stated), the INHIBITION is -8.75%.
As for `Cc1ccc(Cl)c(CN2CCC(c3nccn3C(C)C)CC2)c1F`, the INHIBITION is recorded as -7.71%.
As to `N[C@H]1CN(C(=O)CCc2ccccn2)C[C@@H]1c1ccccc1`, the INHIBITION is reported as 37.6%.
In the case of `Nc1cccnc1N1CCC(C(F)(F)F)CC1`, the INHIBITION is -22.5%.
`O=C(c1ccc(Cl)o1)N1CCCN(Cc2cscn2)CC1`: the INHIBITION was found to be 50.4%.
As for `COCCC(=O)N1CCC2(CCN(Cc3cccc(F)c3)C2)C1` (configuration not stated), the INHIBITION is given as 57.9%.
On to `CCN(CCn1cccn1)Cc1nc(-c2ccc(F)cc2)oc1C`, for which the INHIBITION worked out at 62.4%.
Consider `Cc1cnc(CNC(=O)C2CCOc3ccccc3C2)cn1` (configuration not stated), for which the INHIBITION worked out at -3.83%.
For the compound `CC(C)(C)NCc1nn(Cc2ccccc2)nc1-c1ccccc1`, the INHIBITION was 45.8%.
`Oc1cc(CC2COCCN(CC3(O)CCOCC3)C2)ncn1` (configuration not stated): the INHIBITION is given as 6.26%.
Turning to `CCOCCCn1c(NC(=O)c2cc(C)on2)nc2ccccc21`, the INHIBITION stood at 64.9%.
Consider `OC(CN1CCOCC1)CN1CCc2c(ncn2C2CC2)C1` (configuration not stated), for which the INHIBITION is on record as 13.5%.
As for `CC(C)Nc1cc(N2CCN(Cc3ccccc3)C(CCO)C2)ncn1` (configuration not stated), the INHIBITION stood at 9.06%.
On to `CCC(C)N(Cc1sccc1C)C(=O)c1ccc2cccnc2n1` (configuration not stated), for which the INHIBITION is 11.2%.
Turning to `COCC1CC2(CCN(Cc3ccccn3)CC2)CN1c1ncccn1` (configuration not stated), the INHIBITION amounted to 8.67%.
As for `CC(NCc1cccc(Cl)c1)c1ccc(OCC(=O)NC2CC2)cc1` (configuration not stated), the INHIBITION is listed as 13.3%.
As for `COc1cccc([C@@H]2CCN(Cc3ccc4ccccc4n3)C[C@H]2O)c1`, the figure is -18.4%; as for `Cc1ccc(N2CCC3(CCN(C(=O)N(C)C)CC3)CC2)nn1`, 35.4%.
In the case of `CC(NC(=O)NCCCn1cncn1)c1ccc(F)cc1` (configuration not stated), the INHIBITION is -1.7%.
As to `CCn1nc(C)c(CNC(=O)c2cn(CCC3CCCCN3)nn2)c1C` (configuration not stated), the INHIBITION was determined as -25%.
Turning to `CN1CCN(C2CCN(Cc3noc(C(C)(C)C)n3)CC2)C1=O`, the INHIBITION is -21.5%.
`O=C(NCC1CCOCC1)[C@@H]1C[C@@H]2[C@@H](CCN2Cc2nccs2)O1`: the INHIBITION is reported as 21.1%.
For the compound `COC(=O)CCCn1ccnc1-c1ccc(OC)c(F)c1F`, the INHIBITION is 43.9%.
As for `CC(C)c1nc2c(n1C)CCN(CC(=O)Nc1ccnn1C(C)C)C2`, the figure is 27.4%; as for `CC(C1CC1)N(C)Cc1nnc(-c2ccco2)o1` (configuration not stated), 21.5%.
With `NCCc1cn(Cc2ccccn2)c2ccccc12` the figure was -18.2%; with `Cc1ccc(C(C(=O)N(C)CCc2cn[nH]c2)N(C)C)cc1` (configuration not stated), 51.1%; with `N#Cc1cc(NC(=O)c2ccncc2)ccc1N1CCC(O)CC1`, 62.3%.
Take `Cc1csc(N2CCN(C3CCc4ccccc4C3)CC2)n1` (configuration not stated): the INHIBITION is reported as 53%.
`CCCn1nc(C(=O)N(C)Cc2cnn(C)c2)ccc1=O`: the INHIBITION is reported as 48.7%.
Turning to `O=C(NC[C@]1(O)CCN(Cc2ccsc2)C[C@H]1O)c1c[nH]cn1`, the INHIBITION is reported as -0.275%.
As for `Cc1nc(C(=O)N(CC(=O)N(C)C)CC(F)(F)F)c2ccccn12`, the INHIBITION was determined as 53.3%.
Regarding `Cc1noc(CNC(=O)C(C)(C)NC(=O)OC(C)(C)C)n1`, the INHIBITION is 22%.
Take `O=C1CC2(CCCCN2C(=O)Cc2ccccc2)CN1c1cccnc1` (configuration not stated): the INHIBITION is reported as 70.1%.
Consider `Cc1nccc(N2CCN(C3CCOCC3)CC(C(=O)N(C)C)C2)n1` (configuration not stated), for which the INHIBITION worked out at 25.8%.
`c1ccc(-n2nnnc2CNCc2ccc3c(c2)OCCO3)cc1`: the INHIBITION came to 34.9%.
As for `CSCCC1c2nc[nH]c2CCN1Cc1ccnc2ccccc12` (configuration not stated), the INHIBITION came to -9.67%.
In the case of `CCOc1cc(CNCc2ncc[nH]2)c(Cl)cc1OC(C)C`, the INHIBITION is reported as 33.1%.
Regarding `Cc1nc(CC(=O)N2CCCCC2Cn2cccn2)cs1` (configuration not stated), the INHIBITION stood at 7.08%.
With `COc1ccc(CN2CCc3nnc(COCCN(C)C)n3CC2)cc1` the figure was 22.4%; with `COc1nc2c(cc1C(=O)NCc1nc(CSC)no1)CCC2`, 43.1%; with `Cc1ncc2c(n1)CN(CCCc1ccccc1)CC2`, -21.8%.
As for `O=C(NCc1cc(=O)n2c(n1)CN(CC1CC1)CCC2)c1ccsc1`, the INHIBITION turned out to be 89.2%.
Consider `Cc1cc(C)cc(NC(=O)CC2CN(Cc3ccccc3)CCO2)c1` (configuration not stated), for which the INHIBITION came to -10.9%.
Turning to `COCCCN1CCC(N(Cc2noc(C)n2)C(C)=O)C1` (configuration not stated), the INHIBITION is on record as 16.9%.
On to `Cn1ccnc1C(NCc1ccccc1)c1ccc(F)cc1` (configuration not stated), for which the INHIBITION is on record as 32.9%.
`CCCC(=O)Nc1cccc(C(=O)N(C)CCCC2CCCO2)c1` (configuration not stated): the INHIBITION is given as 33.7%.
As for `Cc1nn(C)c(C)c1C1CCCN1Cc1nc(-c2cccs2)no1` (configuration not stated), the figure is -2.53%; as for `c1cncc(CN2CCC3(COCCN(C4CCOCC4)C3)C2)c1` (configuration not stated), 17.5%.
With `O=C(CCC1CCN(Cc2ccncc2)CC1)Nc1ccccc1Cl` the figure was 70.1%.
On to `CNC(C)Cc1ccccc1Sc1ccc(O)cc1` (configuration not stated), for which the INHIBITION turned out to be -2.39%.
With `CC(C)c1cc(NCC2(CO)CCCC2)ncn1` the figure was 44.3%; with `COc1cc(CN2CCCC2)ccc1Oc1ncccc1C(F)(F)F`, 80.3%; with `Cn1ncc(C(=O)OCC2CCN(c3ccccc3)C2)c1C(F)F` (configuration not stated), 9.96%.
Take `c1ccc(CCN2CCCC2c2ccnc(Nc3ncccn3)n2)cc1` (configuration not stated): the INHIBITION is on record as 11.8%.
For the compound `CCOCCCNc1nc(O)cc(C2CC(=O)N(C)C2)n1` (configuration not stated), the INHIBITION was determined as 56.9%.
As to `Cc1cc(C(=O)NCC(c2ccccc2Cl)N2CCOCC2)on1` (configuration not stated), the INHIBITION is recorded as 1.7%.
As to `O=C(NCc1cccs1)[C@@H]1CC[C@@H]2[C@@H](CCN2C2CCOCC2)O1`, the INHIBITION was determined as 27.6%.
With `Cc1ccc(C(=O)Nc2nn[nH]n2)s1`, the INHIBITION was 2.61%.
For `Cc1ccc(CN2C[C@@H]3COC[C@@H](CC(=O)N4CCOCC4)[C@@H]3C2)s1`, the INHIBITION was -3.52%.
With `COc1nsc2nc(C3CCCN3c3ncccn3)ccc12` (configuration not stated) the figure was 25.49%; with `CCCN(C(=O)CN1CCn2c(nnc2C2CC2)C1)C1=CCCCC1`, 18.7%.
Take `c1csc(CN2CCO[C@@H]3CN(C4CCOCC4)C[C@@H]3C2)c1`: the INHIBITION turned out to be 64.4%.
As for `CSC1(CNC(=O)N(C)Cc2ccc(C)s2)CCOCC1`, the figure is 57.3%; as for `COc1cc(C)ccc1OCc1nc(C(=O)N2CCCC2)co1`, 37.8%; as for `O=C(Cc1ccccn1)N1CCc2ncnc(N3CCCC3)c2CC1`, -10.3%.
`CN1CCNC(Cc2ccc(-c3ccccc3)cc2)C1=O` (configuration not stated): the INHIBITION amounted to 23.2%.
On to `COc1ccc(F)cc1CN1CCC(O)(CN2CCCCC2)C1` (configuration not stated), for which the INHIBITION was 16.1%.
In the case of `Cc1ccoc1CNCc1nnc2n1CCCC2C(F)(F)F` (configuration not stated), the INHIBITION came out at 47.4%.
As to `C1CC(NCC2CC2)CN(Cc2noc(C3CC3)n2)C1` (configuration not stated), the INHIBITION is listed as 19.5%.
Consider `Cn1cc(NC(=O)N2CCC(Cc3ccccc3)CC2)ccc1=O`, for which the INHIBITION is listed as 20.45%.
Consider `CN(C)C(=O)N1CCC2(CC(=O)N(c3ccc4c(c3)OCO4)C2)C1` (configuration not stated), for which the INHIBITION amounted to -4.02%.
With `CCc1noc(CN2CCC(C(=O)Nc3cnn(CC)c3)CC2)n1` the figure was 5.9%.
With `Cc1csc(CN2CCC(C(=O)O)(n3ccc(-c4ccco4)n3)CC2)n1` the figure was 51.3%.
As to `COc1ccc(CC(=O)N2CCCC(c3cc(C)[nH]n3)C2)cc1` (configuration not stated), the INHIBITION worked out at 28.62%.
In the case of `NCCCn1nc(C(F)(F)F)c2c1CCC2`, the INHIBITION is reported as 27.8%.
On to `O=C1NCCCCC1SCc1coc(-c2ccccc2)n1` (configuration not stated), for which the INHIBITION turned out to be 35.5%.
With `O=C(NCc1cccnc1)C1=NOC2(CCCN(CCO)C2)C1` (configuration not stated) the figure was 60.1%; with `CC(NCC1(N(C)C)CCOCC1)c1ccc(Cl)cc1` (configuration not stated), -2.025%.
Regarding `O=C(c1sccc1C1CC1)N1CCN(c2ncccn2)CC1`, the INHIBITION is recorded as 49.1%.
Consider `O=C(Cn1cncn1)NCC1(O)CCCc2ccccc21` (configuration not stated), for which the INHIBITION was 10.9%.
Take `O=C(c1ncn2c1CNS(=O)(=O)c1ccccc1-2)N1CCCCC1`: the INHIBITION came to 7.24%.
For the compound `Cc1noc(C)c1CN1CCN(CC2CC2)c2ncccc2C1`, the INHIBITION was 47.2%.
For `CCN1CC(O)CN(C(=O)c2cccc(C(F)(F)F)c2)CC1=O` (configuration not stated), the INHIBITION is given as 5.58%.
For `OC1COCCN(Cc2cccc(N3CCOCC3)c2)C1` (configuration not stated), the INHIBITION was determined as 15.9%.
For the compound `O[C@H]1[C@H](n2cc(-c3ccccn3)nn2)c2ccccc2C12CCNCC2`, the INHIBITION is recorded as -110%.
Take `Cc1ccc(NC2CCN(C(=O)c3c(C)oc(C)c3C)CC2)nn1`: the INHIBITION was determined as 9.365%.
As for `CCNc1ncc(CN2C[C@@H](C(=O)O)[C@H](C3CC3)C2)cn1`, the figure is 58.2%; as for `CN(Cc1ccc([S+](C)[O-])cc1)c1ccccn1` (configuration not stated), 40.5%; as for `COc1ccc(-c2nc(C#N)c(N(C)C)o2)cc1OC`, -34.9%.
Regarding `Cc1ccc(Cl)c(C)c1NC(=O)N1CCCN(Cc2ccccn2)CC1`, the INHIBITION stood at 46.3%.
